Assay results: publication PMC7862700, “An all-to-all approach to the identification of sequence-specific readers for epigenetic DNA modifications on cytosine”

Tests used:
Experiment in all cases: DAPPL (digital affinity profiling via proximity ligation, sequencing); 10 mM Tris-HCl pH 7.5, 50 mM NaCl, 1 mM DTT, 4% glycerol, room temperature, 30 min; GST-TFs on glutathione beads, 16-mer random dsDNA library, 0.1% formaldehyde crosslink after washing; high values mean tight binding
FEV = target: T1, FEV (Homo sapiens, UniProt Q99581 1-238); conditions: protein: recombinant; tags: N-terminal GST; dsDNA, one strand shown
T1 sequence: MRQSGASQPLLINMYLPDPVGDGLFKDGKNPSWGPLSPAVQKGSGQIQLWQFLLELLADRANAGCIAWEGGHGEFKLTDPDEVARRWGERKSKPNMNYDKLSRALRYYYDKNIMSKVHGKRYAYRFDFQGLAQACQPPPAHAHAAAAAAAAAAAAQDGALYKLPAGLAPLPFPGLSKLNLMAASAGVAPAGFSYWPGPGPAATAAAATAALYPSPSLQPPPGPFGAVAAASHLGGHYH
How it was run: (§1)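 Human transcription factors fused to GST were expressed in yeast, captured on glutathione beads, given DNA barcodes and pooled with a GST-only negative control. Pools were incubated with 200 nmole of a 16-mer random double-stranded DNA library in Tris/NaCl/DTT/glycerol buffer at room temperature for 30 min. They were then washed, crosslinked with 0.1% formaldehyde, proximity-ligated (BsaI/T4 ligase, 1 h, 37 °C), PCR-amplified and sequenced on an Illumina NextSeq500. Binding signal is each 6-mer's read frequency for a factor divided by its frequency for the GST control.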

ETV5 = ETV5 (Homo sapiens, UniProt P41161 1-510); conditions: protein: recombinant; tags: N-terminal GST; dsDNA, one strand shown
How it was run: as §1

HSF1 = HSF1 (Homo sapiens, UniProt Q00613 1-529); conditions: protein: recombinant; tags: N-terminal GST; chain copies: 3; dsDNA, one strand shown
How it was run: as §1

SPIC = target: T2, SPIC (Homo sapiens, UniProt Q8N5J4 1-248); conditions: protein: recombinant; tags: N-terminal GST; dsDNA, one strand shown
T2 sequence: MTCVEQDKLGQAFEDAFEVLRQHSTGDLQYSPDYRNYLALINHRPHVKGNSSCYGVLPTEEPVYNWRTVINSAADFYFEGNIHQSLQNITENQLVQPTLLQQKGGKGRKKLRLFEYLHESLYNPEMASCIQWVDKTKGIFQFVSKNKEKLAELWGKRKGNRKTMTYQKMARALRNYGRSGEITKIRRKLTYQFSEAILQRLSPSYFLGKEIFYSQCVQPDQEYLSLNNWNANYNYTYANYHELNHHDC
How it was run: as §1

ELF4 = ELF4 (Homo sapiens, UniProt Q99607 1-663); conditions: protein: recombinant; tags: N-terminal GST; dsDNA, one strand shown
How it was run: as §1

ELK4 = target: T3, ELK4 (Homo sapiens, UniProt P28324-2 1-405); conditions: protein: recombinant; tags: N-terminal GST; dsDNA, one strand shown
T3 sequence: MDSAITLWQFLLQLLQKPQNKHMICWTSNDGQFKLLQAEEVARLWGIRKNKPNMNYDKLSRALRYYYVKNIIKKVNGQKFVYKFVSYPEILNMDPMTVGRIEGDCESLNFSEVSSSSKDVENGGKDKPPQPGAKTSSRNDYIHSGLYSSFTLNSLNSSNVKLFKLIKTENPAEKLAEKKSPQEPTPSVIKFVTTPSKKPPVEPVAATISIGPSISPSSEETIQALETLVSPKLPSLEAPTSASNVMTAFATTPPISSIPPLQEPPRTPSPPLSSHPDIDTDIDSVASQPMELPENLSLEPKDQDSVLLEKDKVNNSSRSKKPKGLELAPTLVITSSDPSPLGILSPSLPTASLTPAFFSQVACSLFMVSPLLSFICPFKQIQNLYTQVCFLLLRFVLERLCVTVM
How it was run: as §1

ETV2 = target: T4, ETV2 (Homo sapiens, UniProt O00321 1-342); conditions: protein: recombinant; tags: N-terminal GST; dsDNA, one strand shown
T4 sequence: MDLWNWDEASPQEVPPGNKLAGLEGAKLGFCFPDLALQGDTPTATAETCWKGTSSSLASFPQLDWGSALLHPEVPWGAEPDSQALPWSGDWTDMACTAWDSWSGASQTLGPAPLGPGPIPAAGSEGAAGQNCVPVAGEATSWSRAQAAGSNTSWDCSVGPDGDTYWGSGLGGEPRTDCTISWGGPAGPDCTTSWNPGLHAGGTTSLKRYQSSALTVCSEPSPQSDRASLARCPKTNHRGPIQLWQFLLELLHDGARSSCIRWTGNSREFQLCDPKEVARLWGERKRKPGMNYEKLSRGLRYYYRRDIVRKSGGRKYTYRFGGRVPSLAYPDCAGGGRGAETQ
How it was run: as §1

ELF3 = target: T5, ELF3 (Homo sapiens, UniProt P78545 1-371); conditions: protein: recombinant; tags: N-terminal GST; dsDNA, one strand shown
T5 sequence: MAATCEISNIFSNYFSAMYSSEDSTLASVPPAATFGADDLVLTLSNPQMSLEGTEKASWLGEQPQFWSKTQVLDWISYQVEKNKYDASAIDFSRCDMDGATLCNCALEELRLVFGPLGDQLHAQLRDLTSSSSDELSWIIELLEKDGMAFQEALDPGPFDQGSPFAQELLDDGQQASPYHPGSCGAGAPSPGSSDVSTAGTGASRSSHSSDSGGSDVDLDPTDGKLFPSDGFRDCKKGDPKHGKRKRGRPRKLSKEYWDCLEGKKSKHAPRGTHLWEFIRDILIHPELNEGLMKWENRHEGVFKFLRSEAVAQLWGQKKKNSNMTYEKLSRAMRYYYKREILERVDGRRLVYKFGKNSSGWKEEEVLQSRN
How it was run: as §1

CRX = CRX (Homo sapiens, UniProt O43186 1-299); conditions: protein: recombinant; tags: N-terminal GST; dsDNA, one strand shown
How it was run: as §1

Chain of CRX (O43186 whole entry): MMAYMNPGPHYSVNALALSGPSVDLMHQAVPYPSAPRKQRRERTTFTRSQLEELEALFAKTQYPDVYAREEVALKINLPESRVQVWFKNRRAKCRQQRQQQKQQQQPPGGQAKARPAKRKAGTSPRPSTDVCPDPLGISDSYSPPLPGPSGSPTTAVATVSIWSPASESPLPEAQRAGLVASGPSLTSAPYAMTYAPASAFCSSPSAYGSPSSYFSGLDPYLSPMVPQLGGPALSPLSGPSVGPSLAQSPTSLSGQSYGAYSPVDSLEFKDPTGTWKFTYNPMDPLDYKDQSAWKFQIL
Chain of HSF1 (Q00613 whole entry): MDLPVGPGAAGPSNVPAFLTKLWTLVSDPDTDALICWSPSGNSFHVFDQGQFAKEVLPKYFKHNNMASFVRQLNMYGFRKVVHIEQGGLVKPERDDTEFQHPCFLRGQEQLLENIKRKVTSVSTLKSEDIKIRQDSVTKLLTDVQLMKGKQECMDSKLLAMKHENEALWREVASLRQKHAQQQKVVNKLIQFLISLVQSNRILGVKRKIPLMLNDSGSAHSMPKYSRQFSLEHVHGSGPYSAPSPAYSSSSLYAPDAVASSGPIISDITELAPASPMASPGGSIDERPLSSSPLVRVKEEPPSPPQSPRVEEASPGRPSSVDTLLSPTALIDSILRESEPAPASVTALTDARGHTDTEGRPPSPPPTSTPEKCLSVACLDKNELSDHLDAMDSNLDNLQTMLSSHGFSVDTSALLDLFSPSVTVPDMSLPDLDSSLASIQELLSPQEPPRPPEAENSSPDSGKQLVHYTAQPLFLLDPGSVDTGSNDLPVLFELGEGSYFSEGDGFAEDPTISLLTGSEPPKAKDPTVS
Chain of ELF4 (Q99607 whole entry): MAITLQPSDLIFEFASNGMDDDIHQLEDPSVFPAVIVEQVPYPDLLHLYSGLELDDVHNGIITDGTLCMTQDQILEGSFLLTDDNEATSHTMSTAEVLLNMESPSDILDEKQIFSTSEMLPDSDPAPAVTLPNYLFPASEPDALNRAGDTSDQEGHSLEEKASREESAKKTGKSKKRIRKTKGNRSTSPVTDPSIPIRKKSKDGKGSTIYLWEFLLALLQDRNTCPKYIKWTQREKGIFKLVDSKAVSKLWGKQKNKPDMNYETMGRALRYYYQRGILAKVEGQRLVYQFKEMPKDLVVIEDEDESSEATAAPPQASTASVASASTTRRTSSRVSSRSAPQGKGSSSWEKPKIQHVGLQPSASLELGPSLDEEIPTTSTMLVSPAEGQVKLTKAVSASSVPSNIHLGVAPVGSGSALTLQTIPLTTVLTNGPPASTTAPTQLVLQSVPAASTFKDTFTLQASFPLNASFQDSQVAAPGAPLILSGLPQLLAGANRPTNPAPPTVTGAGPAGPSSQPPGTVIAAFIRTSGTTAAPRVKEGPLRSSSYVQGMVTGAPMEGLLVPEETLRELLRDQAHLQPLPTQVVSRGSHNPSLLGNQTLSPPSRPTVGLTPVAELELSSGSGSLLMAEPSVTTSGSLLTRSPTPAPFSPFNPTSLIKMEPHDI
Chain of ETV5 (P41161 whole entry): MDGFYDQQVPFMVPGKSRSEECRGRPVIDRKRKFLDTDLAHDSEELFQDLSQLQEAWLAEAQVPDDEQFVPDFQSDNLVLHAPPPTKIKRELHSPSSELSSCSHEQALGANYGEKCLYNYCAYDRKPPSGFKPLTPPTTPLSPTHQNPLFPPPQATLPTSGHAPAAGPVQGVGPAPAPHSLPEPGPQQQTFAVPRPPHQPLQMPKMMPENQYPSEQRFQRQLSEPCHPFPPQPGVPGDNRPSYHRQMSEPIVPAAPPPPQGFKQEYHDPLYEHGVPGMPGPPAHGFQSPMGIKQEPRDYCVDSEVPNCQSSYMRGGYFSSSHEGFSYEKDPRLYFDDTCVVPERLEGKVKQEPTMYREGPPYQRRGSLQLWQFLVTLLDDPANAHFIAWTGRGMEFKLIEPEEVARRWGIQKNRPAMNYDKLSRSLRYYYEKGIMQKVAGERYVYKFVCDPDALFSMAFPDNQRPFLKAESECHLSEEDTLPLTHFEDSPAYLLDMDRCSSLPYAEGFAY

Sequence: ATAATA
- binding signal (FEV): 1.17 fold enrichment (6-mer frequency, TF over GST control)
- binding signal (ETV5): 1.18 fold enrichment (6-mer frequency, TF over GST control)
- binding signal (HSF1): 1.67 fold enrichment (6-mer frequency, TF over GST control)
- binding signal (SPIC): 1.21 fold enrichment (6-mer frequency, TF over GST control)
- binding signal (ELF4): 1.14 fold enrichment (6-mer frequency, TF over GST control)
- binding signal (ELK4): 1.14 fold enrichment (6-mer frequency, TF over GST control)
- binding signal (ETV2): 1.1 fold enrichment (6-mer frequency, TF over GST control)
- binding signal (ELF3): 1.15 fold enrichment (6-mer frequency, TF over GST control)
- binding signal (CRX): 2.14 fold enrichment (6-mer frequency, TF over GST control)
